Inconclusive results are not listed. A number with no mark means an inactive call. The source made the active and inactive calls. Calls follow the shape of the full dose curve.
target: Progesterone receptor (Homo sapiens) (UniProt P06401); assay: qHTS assay to identify small molecule agonists of the progesterone receptor (PR) signaling pathway (AID 1346784); conditions: PR-UAS-bla HEK293T, beta-lactamase FRET ratio, 16 h; series mostly up to 92.4 µM; activation: at the top concentration; also: nearly all actives have a fitted effect of over 30% in size
Sequence (P06401 whole entry, looked up): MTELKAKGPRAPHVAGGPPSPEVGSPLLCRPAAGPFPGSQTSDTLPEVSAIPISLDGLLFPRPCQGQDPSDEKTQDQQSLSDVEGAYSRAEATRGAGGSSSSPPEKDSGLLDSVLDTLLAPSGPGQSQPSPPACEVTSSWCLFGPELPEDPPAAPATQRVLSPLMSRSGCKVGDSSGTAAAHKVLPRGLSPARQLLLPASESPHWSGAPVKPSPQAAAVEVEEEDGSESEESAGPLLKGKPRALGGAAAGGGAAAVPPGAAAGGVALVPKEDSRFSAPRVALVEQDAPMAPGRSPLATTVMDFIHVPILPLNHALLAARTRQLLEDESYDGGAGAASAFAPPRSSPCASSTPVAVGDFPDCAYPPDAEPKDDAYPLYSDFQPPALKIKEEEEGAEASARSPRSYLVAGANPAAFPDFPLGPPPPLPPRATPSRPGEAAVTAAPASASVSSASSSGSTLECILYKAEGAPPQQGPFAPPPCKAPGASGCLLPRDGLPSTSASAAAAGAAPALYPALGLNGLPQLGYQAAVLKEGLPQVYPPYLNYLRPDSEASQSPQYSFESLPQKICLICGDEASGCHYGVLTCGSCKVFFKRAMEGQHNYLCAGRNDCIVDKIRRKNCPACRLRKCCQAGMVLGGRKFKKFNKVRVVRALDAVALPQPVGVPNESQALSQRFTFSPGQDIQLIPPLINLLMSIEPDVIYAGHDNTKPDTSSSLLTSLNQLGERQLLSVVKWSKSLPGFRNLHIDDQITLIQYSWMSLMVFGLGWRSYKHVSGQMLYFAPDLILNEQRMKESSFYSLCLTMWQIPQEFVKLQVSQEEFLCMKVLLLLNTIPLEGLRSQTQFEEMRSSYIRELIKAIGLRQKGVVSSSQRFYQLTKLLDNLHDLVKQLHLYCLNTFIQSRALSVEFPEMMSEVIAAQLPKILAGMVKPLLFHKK
Source text: U.S. Tox21 Program National Center for Advancing Translational Sciences [NCATS] NIH Chemical Genomics Center [NCGC] U.S. Environmental Protection Agency [EPA] National Institutes of Environmental Health Sciences [NIEHS] National Toxicology Program [NTP] U.S. Food and Drug Administration [FDA] […] Endocrine disrupting chemicals (EDCs) and their interactions with steroid hormone receptors like PR causes disruption of normal endocrine function. To identify the compounds that activate PR signaling, a PR-UAS-bla GripTite cell line i.e. PR-UAS-bla HEK 293T (Invitrogen, Carlsbad, CA, USA) containing a beta-lactamase reporter gene under the control of an Upstream Activator Sequence (UAS) was used to screen Tox21 10K compound library.
Tox21 Assay Protocol Summary: PR-UAS-bla HEK 293T cells were dispensed at 3,000 cells/5 uL of assay medium containing 2% charcoal stripped FBS per well into black wall/clear-bottom 1536-well plates using a Multidrop Combi (ThermoFisher Scientific, Waltham, MA) dispenser. After the assay plates were incubated at a 37C and 5% CO2 for 6hr, 23 nL of compounds dissolved in DMSO, positive controls or DMSO only was transferred to the assay plate by a Pintool station (Kalypsys, San Diego, CA). The plates were incubated at 37C and 5% CO2 for 16hr. Then 1 uL of LiveBLAzer B/G FRET substrate was added using a BioRAPTR FRD (Flying Reagent Dispenser, Aurora Discovery, San Diego, CA). After the plates were incubated at room temperature for 2 hours, fluorescence intensity was measured by an Envision plate reader (PerkinElmer, Shelton, CT).
% is scaled to controls: 0 for no effect and ±100 for the full control effect; potency is read from the fitted curve at half-maximal effect.

| Compound | activation | Potency |
| --- | --- | --- |
| CCC(CO)(CO)[N+](=O)[O-] | -0.0306% |  |
| CCCCCc1ccco1 | 0.499% [at 42.5 µM] |  |
| CCOC(=O)C(C)O (stereo not given) | 3.69% |  |
| Cc1c[nH]c2ccccc12 | 0.399% [at 42.5 µM] |  |
| CC(C)c1ccc(C#N)cc1 | -2.7% |  |
| CNc1c2c(nn1C)CCCC2 | -1.69% [at 42.5 µM] |  |
| COc1cc(C(C)=O)ccc1OCCCN1CCC(c2noc3cc(F)ccc23)CC1 | 2.05% [at 42.5 µM] |  |
| O=C(c1ccccc1)C1CCC1 | -0.12% |  |
| C=CC(=O)NC(C)C | 0.266% |  |
| CCCOC(=O)c1c(Cl)c(Cl)c(Cl)c(Cl)c1C(=O)OCCC | 1.35% |  |
| O=C(O)CO | 0.728% |  |
| COc1ccc(CCN(C)CCCN2CCc3cc(OC)c(OC)cc3CC2=O)cc1OC | 8.38% [at 42.5 µM] |  |
| CSCC[C@H](NC(=O)[C@H](Cc1c[nH]c2ccccc12)NC(=O)CCNC(=O)OC(C)(C)C)C(=O)N[C@@H](CC(=O)O)C(=O)N[C@@H](Cc1ccccc1)C(N)=O | 0.0384% [at 42.5 µM] |  |
| O=C1c2ccccc2C(=O)c2c(O)ccc(O)c21 | -0.0536% |  |
| CNCc1ccc(NC(=O)c2c[nH]c3c2C(=O)CCC3)cc1 | 5.36% |  |
| CC(C)COC(=O)COc1cc(Cl)c(Cl)cc1Cl | 1.55% |  |
| Nc1ccc(F)cc1 |  | 28.5 µM (active) |
| C=C(C)C(=O)OCCC(F)(F)C(F)(F)C(F)(F)C(F)(F)C(F)(F)C(F)(F)F | -2.35% |  |
| CCCC(=O)OC(=O)CCC | -0.173% |  |
| CCOCCC(=O)OCC | 1.19% |  |

| Compound | activation | Potency |
| --- | --- | --- |
| CCN(Cc1cccc(S(=O)(=O)O)c1)c1ccc(C(=C2C=CC(=[N+](CC)Cc3cccc(S(=O)(=O)O)c3)C=C2)c2ccc(O)cc2S(=O)(=O)[O-])cc1 | 0.375% [at 42.5 µM] |  |
| Cc1cc(CCC(=O)OCCOCCOCCOC(=O)CCc2cc(C)c(O)c(C(C)(C)C)c2)cc(C(C)(C)C)c1O | 4.23% |  |
| CCCCC(CC)COS(=O)(=O)O (stereo not given) | 0.0536% |  |
| CC(C)(C)C(O)/C=C/c1ccc2c(c1)OCO2 (stereo not given) | 0.377% [at 42.5 µM] |  |
| FC(F)(F)C(F)(F)C(F)(F)C(F)(F)CCI | -0.218% [at 42.5 µM] |  |
| CCCCOCCOC(=O)c1cccnc1 | 0.0295% [at 42.5 µM] |  |
| CC(O)Cn1cnc2c1c(=O)n(C)c(=O)n2C (stereo not given) | -0.722% [at 42.5 µM] |  |
| Cc1ccc2nc(N)[nH]c(=O)c2c1Sc1ccncc1 | 0.683% [at 42.5 µM] |  |
| C/C(C=O)=C\c1ccccc1 | -0.379% |  |
| O=C1[C@@H]2[C@H]3CC[C@H](C3)[C@@H]2C(=O)N1CCCCN1CCN(c2ncccn2)CC1 | 0.134% [at 42.5 µM] |  |
| Cc1ccc(Nc2c(F)cccc2Cl)c(CC(=O)O)c1 | 3.69% [at 42.5 µM] |  |
| Cc1cccc2sc(N)nc12 | -3.28% |  |
| CC(CCc1ccc(O)cc1)NCCc1ccc(O)c(O)c1 (stereo not given) | -0.328% [at 42.5 µM] |  |
| Cc1ccccc1S(N)(=O)=O | -0.21% |  |
| CCCCCCCC(=O)OCCCCCC | -4.17% |  |
| CC(C)(O)CCc1ccccc1 | 0.921% |  |
| CCOC(=O)c1c(N)sc2c1CCN(Cc1ccccc1)C2 | -0.0884% [at 42.5 µM] |  |
| CC1=CC[C@@H]2C[C@H]1C2(C)C | 3.56% [at 19 µM] |  |
| CCCCCCC(O)CCOC(C)=O (stereo not given) | -0.638% [at 240 µM] |  |
| ClC1=C(Cl)C1(Cl)Cl | 0.307% |  |

Reference: PubChem BioAssay (Tox21)
